HCV inhibitor: inhibitors of hepatitis C virus infection | Huh7.5.1 HCVcc-Cre infection, luciferase reporter, 44 h | Potency, µM (highest dose often 41.8 µM), for inactives: at the highest dose activity change, negative = inhibition, usual class: inhibitors | hit rate 3.4% among 340,000
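Cells (1,000/well) were plated 4 h before compound, then infected with HCVcc-Cre virus (~0.5 moi). After 44 h further culture, infection was read as luciferase luminescence following a 15 min substrate incubation at room temperature.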
Pf growth 48h: P. falciparum growth inhibition at 48 hours (one generation); P. falciparum luciferase growth in erythrocytes, 48 h; Potency, µM (series often up to 28.7 µM), inactives show at the top dose activity change, negative = inhibition, usual class: inhibitors; hit rate 5.9% among 310,000; AID 504832
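Luciferase-expressing P. falciparum in infected erythrocytes (2% hematocrit, 0.1% parasitemia final) in RPMI 1640/0.5% Albumax were exposed to compound for 48 hours at 37 C, 5% CO2; growth read as luminescence.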
Pf growth 96h: inhibits malaria parasite growth, 96 h; P. falciparum luciferase reporter growth, 96 h; Potency, µM (top dose mostly 28.7 µM), inactives show top-dose activity change, negative = inhibition, actives largely listed as inhibitors; hit rate 6.9% among 320,000; AID 504834
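Plates of compound plus infected erythrocytes (2% hematocrit, 0.05% parasitemia final) incubate 96 hours, 37 C, 5% CO2. Detection reagent added; reduced luminescence from the parasites' luciferase reporter flags inhibition.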
AmpC inh detg: blocks E. coli AmpC beta-lactamase in detergent assay. AmpC hydrolysis of nitrocefin, absorbance 480 nm, 0.01% Triton. Potency, µM (titrated, usually from 114 µM), without a hit: top-dose activity change, negative = inhibition, actives largely listed as inhibitors. hit rate 0.041% among 370,000;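 further: 0% = no-compound wells and -100% = no-enzyme wells; nearly all actives have a fitted effect of over 25% in size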
Target sequence (P00811 whole entry, looked up): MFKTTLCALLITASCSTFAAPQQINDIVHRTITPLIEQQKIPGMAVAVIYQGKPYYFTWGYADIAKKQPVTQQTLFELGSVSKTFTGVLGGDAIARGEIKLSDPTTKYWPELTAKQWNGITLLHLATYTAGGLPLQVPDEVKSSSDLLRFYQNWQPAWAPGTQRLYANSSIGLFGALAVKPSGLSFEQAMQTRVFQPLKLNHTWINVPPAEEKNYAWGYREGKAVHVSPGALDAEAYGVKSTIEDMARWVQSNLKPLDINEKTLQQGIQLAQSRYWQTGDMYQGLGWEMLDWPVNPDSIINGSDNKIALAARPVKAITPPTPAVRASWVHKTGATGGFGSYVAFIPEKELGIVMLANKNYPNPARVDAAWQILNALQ
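20 mM phosphate pH 7.0 + 0.01% (detergent screen) or 0.0001% Triton X-100; 5.3 nM AmpC reagent; cpd preinc 15 min RT; nitrocefin (800 uM stock) to start; A480 q20 s × 4 min; Activity was normalised to no-enzyme and no-compound control wells.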
AmpC inh no detg: inhibitors of E. coli AmpC beta-lactamase without detergent; P00811; Potency, µM (highest dose often 57.1 µM), for the others: at the highest dose activity change, negative = inhibition, hits mostly inhibitors; AID 485341; hit rate 0.52% among 330,000; AmpC nitrocefin hydrolysis, absorbance 480 nm, 0.0001% Triton;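 further: plate controls were no compound for no effect and no enzyme for full effect; nearly all actives have a fitted effect of over 20% in size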
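20 mM phosphate pH 7.0 + 0.01% (detergent screen) or 0.0001% Triton X-100; 5.3 nM AmpC reagent; cpd preinc 15 min RT; nitrocefin (800 uM stock) to start; A480 q20 s × 4 min; Activity was normalised to no-enzyme and no-compound control wells.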
AMA1 RON2 block: disrupts binding of P. falciparum AMA1 to RON2; AlphaScreen AMA1-biotinylated RON2 peptide binding; Potency, µM (series often up to 58.2 µM), inactives show at the top dose activity change, negative = inhibition, usual class: inhibitors; hit rate 0.2% among 360,000; AID 720542;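 further: 0% = vehicle wells and -100% = peptide control; nearly all actives have a fitted effect of over 45% in size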
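AMA1 (3D7) with his tag at 25 nM final met compounds first, then biotinylated RON2 peptide at 25 nM; detection used donor plus acceptor beads, 10 µg/mL apiece, read by AlphaScreen after 30 min at room temperature.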
Active calls of the source: *; ? = inconclusive; . = not tested or not shown; [ ] = another dose, or the depositor's remark. Most compounds without a hit are left out; they make up all but 11% or so of the library. The call rests on the fitted dose curve; in most records, active means well fitted curve in the direction sought with a large enough effect; inconclusive means small, poorly fitted or top-dose-only effect, or another doubt; inactive means no such curve, though single readings can be large; an effect the other way counts as inactive or inconclusive. Unless noted, on the % scale 0 is the no-effect control and ±100 the full control effect; potency means the concentration at half of the fitted maximal effect.

SMILES | HCV inhibitor | Pf growth 48h | Pf growth 96h | AmpC inh detg | AmpC inh no detg | AMA1 RON2 block
CCOc1ccc(C(=O)N2CCCCC2CCN2CCOCC2)cc1 (centres undefined) | . | . | . | 6% | . | .
CCN1C(=O)C(=Cc2cccc(OC)c2Oc2ccc([N+](=O)[O-])cc2[N+](=O)[O-])SC1=S | 4% | 5.2µM* | 10µM* | -9% | -31% | -1%
O=C1/C(=C/c2cccnc2)CCC/C1=C\c1cccnc1 | ? | 10µM* | 13µM* | -13% | -6% | 0%
O=C(Nc1ccc(F)c(Cl)c1)C1CCN(S(=O)(=O)c2ccc3c(c2)CCCN3C(=O)C2CCC2)CC1 | . | . | . | 7% | . | .
COc1cccc(/C=C2\Oc3ccc(O)cc3C2=O)c1O | -5% | 5.2µM* | -10% | -6% | -22% | 4%
Cc1ccccc1NC(=O)Cc1nc(COC(=O)CNS(=O)(=O)c2cccc(Br)c2)cs1 | 0% | 4% | 1% | 3% | -29% | 0%
COc1cccc(OCc2cc(C3Nc4ccccc4C(=O)N3Cc3ccco3)ccc2OC)c1 (centres undefined) | ? | 8.3µM* | -7% | -10% | -56% | -5%
C=CCc1ccc(O)c(-c2ccc(O)c(CC=C)c2)c1 | ? | ? | 8.3µM* | 5% | -43% | -16%
Cc1cccc(N(CC(=O)NC2CCCCC2)C(=O)CCCC(=O)Nc2ccccn2)c1 | -12% | 12µM* | -22% | -13% | 25% | 2%
Cc1cccc2c(=O)cc(CSc3ccccc3NC(=O)C(C)(C)C)[nH]c12 | . | . | . | -5% | . | .
COc1ccc(Cl)cc1NC(=O)CSc1c2c(nc3ccccc13)CCC2 | . | . | . | -3% | . | .
COc1ccc(-c2cc(-c3c(O)c(OC)c4occc4c3OC)[nH]n2)cc1OC | 11µM* | ? | 0%[5.75 µM] | -3% | 22% | -6%
CCCn1c(=N)n(CC(O)c2ccco2)c2ccccc21 (centres undefined) | 8% | 9% | -10% | -12% | -17% | -9%
Cc1ccc(CNC(=O)Cn2cc(C(=O)c3ccc(Cl)cc3)c(=O)c3ccc(C)nc32)cc1 | . | . | . | 19% | . | .
O=C(NCCCCc1ccccc1)C12CN(Cc3ccccc3)CC1C(c1cccc([N+](=O)[O-])c1)=NO2 (centres undefined) | ? | 4.7µM* | ? | 0% | -2% | ?
COC(=O)CC1C(=O)NCCN1C(=S)Nc1ccc(F)cc1 (centres undefined) | 0% | 24% | 3.7µM* | -13% | -16% | 17%
COC(=O)c1ccccc1NC(=O)CSc1nc(N)cc(N)n1 | 13% | . | ? | -10% | -13% | 5%
CCN(CC)C(=O)c1c(-c2ccccc2)c(-c2ccccc2)nn(CC)c1=O | . | . | . | 25% | . | .
NC(=O)c1ccc(S(=O)(=O)N2CCSCC2)cc1 | 0% | 5% | 10µM* | -7% | 1% | -3%
COc1ccc(N2CCN(C(c3ccccc3)c3nnc(-c4ccccc4Cl)o3)CC2)cc1 (centres undefined) | . | . | . | 8% | . | .
Cc1ccc(CNC(=O)CN2CCN(Cc3ccc(C)cc3)C2=O)cc1 | -14% | . | 2.9µM* | 3% | 30% | 0%
Cc1nn(C2CCOC(C)(C)C2)c2c1C(c1ccc3c(c1)OCO3)SCC(=O)N2 (centres undefined) | -19% | ? | 9.3µM* | 3% | 31% | -4%
Cc1cccc2[nH]c3c(N4CCC5(CC4)OCCO5)ncnc3c12 | 8.9µM* | ? | ? | 2% | -1% | 12%
O=C(CCl)NCCCCCCCCCNC(=O)CCl | ? | 1.9µM* | 1.5µM* | -7% | -14% | 19%
Cc1ccccc1CN1CCNC1=O | 8% | 9.3µM* | 25% | -4% | 15% | 12%
SMILES | HCV inhibitor | Pf growth 48h | Pf growth 96h | AmpC inh detg | AmpC inh no detg | AMA1 RON2 block
COc1c2ccccc2nc2ccccc12 | -24% | 2.1µM* | 125% | -8% | -14% | 15%
COC(=O)CCC(=O)OC1(C)C(=O)C=C2C=C(C3CC3)N(CCc3ccccn3)C=C2C1=O (centres undefined) | 7% | 24% | ? | -8% | 35% | -2%
COc1ccc(C(=O)C2CCCN(C(=O)CSC)C2)cc1OC (centres undefined) | -7% | 19% | 13µM* | -6% | 1% | 2%
Cc1ccnc2c1ccc1c(C)ccnc12 | 5.6µM* | 2.6µM* | 4.7µM* | -8% | 5% | -85%
Fc1ccc(CN2CCCCCCC2)cc1 | 3% | . | 12% | 2% | -16% | 11%
COc1ccc(C)cc1NC(=O)Cn1c(=O)n(Cc2nc(C)no2)c(=O)c2ccccc21 | . | . | . | 16% | . | .
Cc1ccc(NC(=O)CSc2nc3c(sc4ccccc43)c(=O)n2CCCC(=O)NC2CCCC2)cc1C | . | . | . | 11% | . | .
O=C(COc1ccccc1)Nc1nnc(-c2ccc(F)cc2)o1 | 2% | 22% | 12µM* | -4% | -42% | 8%
CC1CN=C(Nc2ccc(N(C)C)cc2)S1 (centres undefined) | -10% | 17% | 2.1µM* | ? | -14% | -25%
Cc1ccc(C(=O)N2CCCCC2)cc1S(=O)(=O)N1CCCCCC1 | 3% | ? | 8.3µM* | -4% | 19% | -7%
Oc1cc[c]([Hg][Cl])cc1 | . | 1.9µM* | 1.5µM* | . | . | .
O=C(NC1CCCCC1)C1CCN(C(=O)c2ccc(-c3ccccc3)cc2)CC1 | 1% | -15% | 6% | -4% | 18% | 7%
O=C(Cn1cc2c(n1)CCCCC2)NCc1ccccc1 | 1% | . | 9% | ? | -4% | 12%
NC(=O)[C@@H]1[C@@H]2C(=O)N(c3ccc(F)cc3)C(=O)[C@@H]2[C@H]2C=Cc3ccccc3N21 | -18% | ? | ? | -6% | 31% | 4%
CC(NC(=O)c1ccc2c(c1)N(Cc1cccc(F)c1)C(=O)c1ccccc1S2)c1ccccc1 (centres undefined) | . | . | . | -3% | . | .
CCCn1nc2cc(C(=O)NC3CCCc4ccccc43)ccc2c1OCC (centres undefined) | ? | ? | ? | 3% | -4% | 6%
Cc1ccc(-c2nn(Cc3ccccc3)cc2C(=O)O)cc1 | 15% | 124% | 0% | 2% | -17% | 1%
Cc1nc2nc(NC(=O)c3ccc(C(C)(C)C)cc3)[nH]n2c(=O)c1C | . | . | . | 19% | . | .

From PubChem BioAssay
